# The list shows a part of the results. Activity calls are given as the source filed them.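 How the source made its calls, unless noted: active means mean inhibition above about 50% in the one-dose retest (limit read from the data); inactive means the rest.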
# Key:
# [1] = target: Sentrin-specific protease 8 (Homo sapiens) (UniProt Q96LD8); test: SENP8 protease inhibitors, retest, confirmation, biochemical, luminescence, single concentration (AID 488912;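 active means mean inhibition across replicates above about 50%, limit read from the data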); conditions: Recombinant SENP8, Z-RLRGG-aminoluciferin luminescence, 60 min; at 12.5 µM; stronger effect = higher value
# [2] = target: Sentrin-specific protease 6 (Homo sapiens) (UniProt Q9GZR1); test: SENP6 protease inhibitors, confirmation, biochemical, luminescence, single concentration (AID 488915); conditions: recombinant SENP6, Z-RLRGG-aminoluciferin luminescence; at 12.5 µM; stronger effect = higher value
# [3] = target: Sentrin-specific protease 7 (Homo sapiens) (UniProt Q9BQF6); test: SENP7 protease inhibitors, retest, confirmation, biochemical, luminescence, single concentration (AID 488917); conditions: recombinant SENP7, Z-RLRGG-aminoluciferin luminescence, 40 min; at 12.5 µM; stronger effect = higher value
# [4] = target: Caspase-3 (Homo sapiens) (UniProt P42574); test: caspase-3 protease inhibitors, confirmation, selectivity assay for SENP inhibitor project, biochemical, single concentration (AID 488918;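 active means mean inhibition above about 50%, limit read from the data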;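 further: plate controls were enzyme with DMSO for no effect and wells without caspase-3 for full effect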); conditions: purified caspase-3, Z-DEVD-aminoluciferin luminescence, 60 min; at 12.5 µM; stronger effect = higher value
# [5] = luciferase luminescence interference by compounds, confirmation, artefact control for SENP inhibitor project, biochemical, single concentration, SENP8 reaction pre-completed (AID 488919;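 active means mean inhibition above about 50% when retested at one dose, limit read from the data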;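 further: plate controls were DMSO wells with completed reaction for no effect and substrate without enzyme for full effect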); conditions: Pre-incubated SENP8/Z-RLRGG-aminoluciferin, at 12.5 µM, stronger effect = higher value
# [6] = target: Tumor necrosis factor receptor superfamily member 10B (Homo sapiens) (UniProt O14763); test: caspase-8 TRAIL sensitization, hit retest, confirmation, cell-based, NB7+caspase-8, with/without TRAIL, luminescence panel (AID 651596; in the data active means activity above about 50%); conditions: NB7 neuroblastoma + caspase-8, TRAIL sensitization, luminescence viability, with TRAIL, mean of runs, at 10 µM, stronger effect = higher value
# [7] = as above; conditions: NB7 neuroblastoma + caspase-8, without TRAIL, luminescence viability, without TRAIL, mean of runs, at 10 µM
# [8] = Apaf-1 inhibitors, single-dose retest, confirmation, biochemical, fluorescence, DEVD-Rh110, 20 µM (AID 504614;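 active means mean inhibition of at least 40% at 20 µM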;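 further: plate controls were DMSO wells for no effect and DEVD-CHO caspase inhibitor control wells for full effect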); conditions: reconstituted apoptosome, caspase-3 DEVD-Rh110 fluorescence; at 20 µM; stronger effect = higher value
# [9] = Rh110 fluorescence interference by putative Apaf-1 inhibitors, confirmation, artefact control for Apaf-1 inhibitor project, biochemical, 20 µM (AID 504615;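 active means signal rise of 40% or more at 20 µM, treated as a fluorescence artifact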); conditions: quenched caspase reaction, at 20 µM, stronger effect = higher value
# [10] = fluorescence interference of Apaf-1 inhibitor hits, dose response, artefact control for Apaf-1 inhibitor project (AID 588538; call rule not given here); conditions: fluorescence interference counterscreen, Apaf-1 assay format
# [11] = target: Protein Mdm4 (Homo sapiens) + E3 ubiquitin-protein ligase Mdm2 (Homo sapiens) (UniProt O15151+Q00987); test: retested Mdm2-MdmX interaction blockers, confirmation, cell-based, luminescence, single concentration, set 2 (AID 504601;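 active means mean inhibition of the luminescence signal across two replicates at or above 26 percent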); conditions: SaOS-2 split-luciferase Mdm2/MdmX complementation, at 8 µM, stronger effect = higher value
# [12] = Peg3 promoter reporter inhibitors, retest, confirmation, cell-based, HeLa, luciferase reporter, single concentration (AID 602417;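 active means at 20 µM dose, 40% or more inhibition averaged across four replicates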); conditions: HeLa PEG-Prom luciferase reporter, luminescence, overnight; at 20 µM; stronger effect = higher value
# [13] = inhibition of Brca1/Bard1 split-luciferase complementation, confirmation, counter-screen for Mdm2/MdmX interaction inhibitor project, luminescence, single concentration (AID 504668; call rule not given here); conditions: Brca1/Bard1 bimolecular luciferase complementation counterscreen, at 8 µM, stronger effect = higher value
# [14] = HIF-2a reporter inhibitor retest, confirmation, luminescence, 786-0 RCC cells (AID 651580;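 active means mean inhibition across four replicates of at least 40 percent at the single tested concentration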); conditions: HIF-2a luciferase reporter luminescence, overnight, at 18.8 µM, stronger effect = higher value
# [15] = HIF-1a luciferase reporter signal reduction – MiaPaCa-2 cells, single concentration, counter-screen for HIF-2a inhibitor project, confirmation (AID 651589;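 active means mean inhibition of the reporter signal across four replicates at the single tested dose of 50% or more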); conditions: MiaPaCa-2 HIF-1a luciferase reporter, desferoxamine, overnight; at 18.8 µM; stronger effect = higher value
# [16] = target: PEG-3 (UniProt Q6IN02); test: Peg3 promoter luciferase inhibitors, potency, dose response, cell-based, HeLa, CREF/GAPDH counter-screen panel (AID 624167); conditions: CREF/GAPDH counter-screens; HeLa PEG-Prom luciferase reporter, overnight, run 1, dose range 1, at 100 µM (top of the series) unless noted
# [17] = target: PEG-3 (UniProt Q6IN02); test: as above; conditions: CREF/GAPDH counter-screens; HeLa PEG-Prom luciferase reporter, overnight, run 2, dose range 1, at 100 µM (top of the series) unless noted
# [18] = system: Rat fibroblasts (CREF); test: as above; conditions: CREF/GAPDH counter-screens; run 1, dose range 1, at 100 µM (top of the series)
# [19] = system: Rat fibroblasts (CREF); test: as above; conditions: CREF/GAPDH counter-screens; run 2, dose range 1, at 100 µM (top of the series)
# [20] = target: COP9 signalosome complex subunit 5 (Homo sapiens) (UniProt Q92905); test: Csn5 deneddylation inhibitors, confirmation, biochemical, fluorescence polarization, single concentration, SCF-Nedd8OG substrate (AID 720654; in the data active means inhibition above about 50%;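 further: 0% = DMSO with enzyme and 100% = no enzyme wells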); conditions: Csn5 deneddylation of SCF-Nedd8OG, 90 min, at 16.6 µM, stronger effect = higher value
# [21] = target: 72 kDa type IV collagenase (Homo sapiens) (UniProt P08253); test: MMP-2 protease inhibition counter-screen, confirmation, counter-screen for CSN deneddylation inhibitor project, biochemical, fluorescence, single concentration (AID 720655;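 active means corrected plate-normalized z-score of 5 or more, or -5 or less, or inhibition of 15% or more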;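 further: plate controls were DMSO wells with enzyme for no effect and buffer wells lacking MMP-2 for full effect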); conditions: recombinant MMP-2, FRET substrate fluorescence, 60 min; at 16.6 µM
# [22] = target: Prothrombin (Bos taurus) (UniProt P00735); test: bovine thrombin inhibition counter-screen, confirmation, counter-screen for CSN deneddylation inhibitor project, biochemical, fluorescence polarization, single concentration (AID 720656;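 active means inhibition at or above a set limit, with a fluorescence interference ratio between 0.5 and a set maximum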); conditions: bovine thrombin cleavage of Ub4-pepOG, at 16.6 µM, stronger effect = higher value
# [23] = inhibitors of PAF-induced NF-kB signaling, retest, confirmation, cell-based, GFP fluorescence, single concentration (AID 602472; in the data active means inhibition above about 40%;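 further: stimulus PAF is a Pseudomonas aeruginosa filtrate and not platelet activating factor; plate controls were DMSO wells with stimulus for no effect and unstimulated DMSO wells for full effect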); conditions: KKLEB CF airway cells, overnight, at 5 µM, stronger effect = higher value
# [24] = inhibitors of PAF-induced NFkB signaling in CF airway cells, dose response, cell-based, uHTS hits, panel, cytotoxicity readout (AID 624344); conditions: CF bronchial epithelial cells, PAF-induced NFkB reporter inhibition, with PAF, run 1; at 79 µM (top of the series) unless noted
# [25] = as above; conditions: CF bronchial epithelial cells, PAF-induced NFkB reporter inhibition, with PAF, run 2; at 79 µM (top of the series) unless noted
# Sequence of Sentrin-specific protease 7 (Homo sapiens) (Q9BQF6 706-1050 limits assumed): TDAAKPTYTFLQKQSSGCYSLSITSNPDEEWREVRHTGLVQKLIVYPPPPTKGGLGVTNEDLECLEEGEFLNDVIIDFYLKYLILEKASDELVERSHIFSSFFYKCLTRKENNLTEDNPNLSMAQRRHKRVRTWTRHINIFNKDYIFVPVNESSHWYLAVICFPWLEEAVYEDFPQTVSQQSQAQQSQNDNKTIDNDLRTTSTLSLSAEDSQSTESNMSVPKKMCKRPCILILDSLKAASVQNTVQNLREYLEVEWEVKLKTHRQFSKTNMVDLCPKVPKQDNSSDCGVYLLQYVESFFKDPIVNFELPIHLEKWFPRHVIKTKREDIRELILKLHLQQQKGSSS
# Sequence of Sentrin-specific protease 6 (Homo sapiens) (Q9GZR1 628-1112 limits assumed): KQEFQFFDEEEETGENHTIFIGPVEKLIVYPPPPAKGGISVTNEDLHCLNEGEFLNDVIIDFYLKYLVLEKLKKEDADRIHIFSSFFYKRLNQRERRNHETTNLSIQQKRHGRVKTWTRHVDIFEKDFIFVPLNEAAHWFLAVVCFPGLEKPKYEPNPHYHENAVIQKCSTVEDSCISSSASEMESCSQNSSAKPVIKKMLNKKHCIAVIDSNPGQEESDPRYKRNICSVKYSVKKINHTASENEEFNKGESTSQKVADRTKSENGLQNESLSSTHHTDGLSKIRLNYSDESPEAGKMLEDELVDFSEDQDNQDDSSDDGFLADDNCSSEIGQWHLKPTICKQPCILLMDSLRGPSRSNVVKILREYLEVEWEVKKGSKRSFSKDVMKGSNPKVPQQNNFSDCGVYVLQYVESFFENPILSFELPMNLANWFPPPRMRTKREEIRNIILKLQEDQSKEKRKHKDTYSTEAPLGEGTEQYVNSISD
# Sequence of Tumor necrosis factor receptor superfamily member 10B (Homo sapiens) (O14763 whole entry, looked up): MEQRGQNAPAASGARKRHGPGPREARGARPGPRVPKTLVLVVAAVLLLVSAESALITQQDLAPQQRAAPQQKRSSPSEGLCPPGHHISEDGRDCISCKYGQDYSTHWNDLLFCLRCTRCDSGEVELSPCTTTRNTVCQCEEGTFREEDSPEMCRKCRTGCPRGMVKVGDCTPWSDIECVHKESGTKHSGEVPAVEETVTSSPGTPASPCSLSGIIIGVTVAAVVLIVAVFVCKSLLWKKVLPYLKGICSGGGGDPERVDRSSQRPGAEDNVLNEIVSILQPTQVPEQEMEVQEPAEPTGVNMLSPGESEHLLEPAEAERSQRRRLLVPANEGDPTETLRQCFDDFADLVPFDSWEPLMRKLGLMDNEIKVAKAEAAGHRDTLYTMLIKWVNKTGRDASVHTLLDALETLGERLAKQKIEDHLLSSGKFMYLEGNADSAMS
# Sequence of PEG-3 (Q6IN02 whole entry, looked up): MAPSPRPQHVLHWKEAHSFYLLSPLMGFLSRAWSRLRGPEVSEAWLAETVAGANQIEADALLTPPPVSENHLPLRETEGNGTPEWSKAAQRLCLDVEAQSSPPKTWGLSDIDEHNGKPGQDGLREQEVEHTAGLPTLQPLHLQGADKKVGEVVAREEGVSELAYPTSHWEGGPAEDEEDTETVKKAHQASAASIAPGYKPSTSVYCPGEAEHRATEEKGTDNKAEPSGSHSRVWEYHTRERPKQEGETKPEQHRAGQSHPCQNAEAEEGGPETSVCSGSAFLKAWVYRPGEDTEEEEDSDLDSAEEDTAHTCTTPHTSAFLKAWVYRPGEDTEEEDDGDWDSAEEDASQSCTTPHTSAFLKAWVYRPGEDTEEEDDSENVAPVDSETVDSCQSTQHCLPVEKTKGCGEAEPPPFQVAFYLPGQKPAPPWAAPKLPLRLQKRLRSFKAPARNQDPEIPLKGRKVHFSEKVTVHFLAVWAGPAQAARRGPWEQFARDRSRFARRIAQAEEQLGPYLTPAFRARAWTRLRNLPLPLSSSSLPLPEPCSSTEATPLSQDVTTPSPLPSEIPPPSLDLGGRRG
# Sequence of Protein Mdm4 (Homo sapiens) + E3 ubiquitin-protein ligase Mdm2 (Homo sapiens) (O15151 whole entry, looked up): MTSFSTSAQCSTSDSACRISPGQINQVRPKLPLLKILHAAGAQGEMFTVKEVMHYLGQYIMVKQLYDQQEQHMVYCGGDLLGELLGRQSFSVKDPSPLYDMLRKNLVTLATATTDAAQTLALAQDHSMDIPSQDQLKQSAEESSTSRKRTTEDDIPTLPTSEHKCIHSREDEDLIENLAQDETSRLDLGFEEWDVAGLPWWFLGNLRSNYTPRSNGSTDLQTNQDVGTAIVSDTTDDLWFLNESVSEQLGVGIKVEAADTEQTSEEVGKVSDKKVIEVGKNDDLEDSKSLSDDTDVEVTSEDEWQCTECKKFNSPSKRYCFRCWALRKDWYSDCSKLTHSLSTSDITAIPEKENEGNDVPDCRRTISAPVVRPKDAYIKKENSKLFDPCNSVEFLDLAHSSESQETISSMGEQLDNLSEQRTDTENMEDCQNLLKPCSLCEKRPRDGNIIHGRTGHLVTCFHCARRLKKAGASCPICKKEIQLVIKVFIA
# Sequence of Protein Mdm4 (Homo sapiens) + E3 ubiquitin-protein ligase Mdm2 (Homo sapiens) (Q00987 whole entry, looked up): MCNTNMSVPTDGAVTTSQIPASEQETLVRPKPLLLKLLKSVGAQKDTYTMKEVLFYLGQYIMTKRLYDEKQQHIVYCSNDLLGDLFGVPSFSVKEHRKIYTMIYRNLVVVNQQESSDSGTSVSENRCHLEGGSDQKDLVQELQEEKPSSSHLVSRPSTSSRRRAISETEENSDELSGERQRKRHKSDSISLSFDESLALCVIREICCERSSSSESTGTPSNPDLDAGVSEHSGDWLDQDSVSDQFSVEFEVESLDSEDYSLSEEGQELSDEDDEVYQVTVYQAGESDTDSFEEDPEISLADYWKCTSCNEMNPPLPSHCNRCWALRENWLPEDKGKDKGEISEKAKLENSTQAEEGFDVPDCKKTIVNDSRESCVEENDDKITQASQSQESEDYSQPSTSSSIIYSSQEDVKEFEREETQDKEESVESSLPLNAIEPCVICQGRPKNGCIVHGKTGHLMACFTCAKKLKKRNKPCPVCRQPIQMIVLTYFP
# Sequence of Sentrin-specific protease 8 (Homo sapiens) (Q96LD8 whole entry, looked up): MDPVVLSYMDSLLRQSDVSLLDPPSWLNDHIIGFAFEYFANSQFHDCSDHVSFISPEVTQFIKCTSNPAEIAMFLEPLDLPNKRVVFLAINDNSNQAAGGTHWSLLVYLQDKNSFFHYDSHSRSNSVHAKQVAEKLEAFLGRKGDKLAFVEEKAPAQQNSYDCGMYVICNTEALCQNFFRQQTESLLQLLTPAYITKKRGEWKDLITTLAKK
# Sequence of Caspase-3 (Homo sapiens) (P42574 28-227 limits assumed): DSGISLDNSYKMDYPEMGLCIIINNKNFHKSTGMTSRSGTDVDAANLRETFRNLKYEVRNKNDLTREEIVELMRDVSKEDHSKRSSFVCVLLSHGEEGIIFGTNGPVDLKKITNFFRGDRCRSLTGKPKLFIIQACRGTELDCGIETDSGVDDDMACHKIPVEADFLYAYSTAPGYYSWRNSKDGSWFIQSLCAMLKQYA
# Sequence of Prothrombin (Bos taurus) (P00735 whole entry, looked up): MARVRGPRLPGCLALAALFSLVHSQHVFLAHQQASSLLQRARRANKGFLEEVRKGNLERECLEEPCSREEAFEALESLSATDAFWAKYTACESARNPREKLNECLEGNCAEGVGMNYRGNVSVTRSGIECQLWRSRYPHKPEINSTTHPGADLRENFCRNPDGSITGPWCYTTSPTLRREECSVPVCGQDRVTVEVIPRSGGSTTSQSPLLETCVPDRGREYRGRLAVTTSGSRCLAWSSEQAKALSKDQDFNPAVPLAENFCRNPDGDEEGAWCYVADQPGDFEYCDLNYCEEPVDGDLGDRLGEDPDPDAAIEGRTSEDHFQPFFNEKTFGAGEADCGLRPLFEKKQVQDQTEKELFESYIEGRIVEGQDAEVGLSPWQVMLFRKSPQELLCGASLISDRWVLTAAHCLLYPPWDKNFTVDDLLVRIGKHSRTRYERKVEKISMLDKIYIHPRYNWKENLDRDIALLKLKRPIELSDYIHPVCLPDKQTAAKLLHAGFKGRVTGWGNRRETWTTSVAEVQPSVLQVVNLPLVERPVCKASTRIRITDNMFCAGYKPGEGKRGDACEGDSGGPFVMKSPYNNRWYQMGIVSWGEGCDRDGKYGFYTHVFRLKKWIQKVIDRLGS
# Sequence of COP9 signalosome complex subunit 5 (Homo sapiens) (Q92905 whole entry, looked up, one chain of several): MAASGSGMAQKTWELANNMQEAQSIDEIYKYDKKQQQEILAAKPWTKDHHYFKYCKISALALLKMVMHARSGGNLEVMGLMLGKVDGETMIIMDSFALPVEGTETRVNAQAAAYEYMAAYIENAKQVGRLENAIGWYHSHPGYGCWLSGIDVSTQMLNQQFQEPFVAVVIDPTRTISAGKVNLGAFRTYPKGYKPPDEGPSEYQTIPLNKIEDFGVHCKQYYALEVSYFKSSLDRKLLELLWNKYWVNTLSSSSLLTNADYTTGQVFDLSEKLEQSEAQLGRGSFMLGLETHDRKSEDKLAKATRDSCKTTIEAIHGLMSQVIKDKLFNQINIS
# Sequence of 72 kDa type IV collagenase (Homo sapiens) (P08253 whole entry, looked up): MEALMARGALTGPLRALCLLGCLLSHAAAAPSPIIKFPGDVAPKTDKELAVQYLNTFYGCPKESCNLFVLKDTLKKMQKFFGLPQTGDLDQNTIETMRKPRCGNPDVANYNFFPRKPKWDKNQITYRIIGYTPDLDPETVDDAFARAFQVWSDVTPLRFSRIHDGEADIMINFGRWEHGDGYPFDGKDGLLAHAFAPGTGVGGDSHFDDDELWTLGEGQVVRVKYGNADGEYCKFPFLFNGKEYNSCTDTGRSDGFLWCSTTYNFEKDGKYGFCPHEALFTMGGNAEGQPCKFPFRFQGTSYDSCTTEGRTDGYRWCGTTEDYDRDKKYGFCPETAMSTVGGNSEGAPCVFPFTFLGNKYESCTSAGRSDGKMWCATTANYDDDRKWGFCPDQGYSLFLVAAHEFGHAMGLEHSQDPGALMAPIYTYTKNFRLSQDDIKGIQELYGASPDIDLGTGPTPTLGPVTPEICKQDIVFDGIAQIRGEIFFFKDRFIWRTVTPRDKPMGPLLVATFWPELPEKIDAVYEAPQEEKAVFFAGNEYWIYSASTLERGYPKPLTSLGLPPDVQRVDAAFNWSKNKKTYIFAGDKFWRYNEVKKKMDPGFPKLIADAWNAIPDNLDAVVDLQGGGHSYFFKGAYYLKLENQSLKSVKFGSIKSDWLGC
smiles,measurement,setting,value
COc1cccc(C(=O)Nc2ccc(N3CCCC3)cc2)c1,inhibition,[1],95% (active)
same,inhibition,[2],99.7% (active)
same,inhibition,[3],104% (active)
same,inhibition,[4],99.5% (active)
same,inhibition,[5],86.3% (active)
same,activity,[6],46.8%
same,activity,[7],54%
CCN1C(=O)c2cccc3c(N)ccc1c23,inhibition,[1],22% (inactive)
same,inhibition,[2],41.5% (inactive)
same,inhibition,[3],15.6% (inactive)
same,inhibition,[4],2.1% (inactive)
same,inhibition,[5],-6.4% (inactive)
same,inhibition,[8],70.1% (active)
same,activation (fluorescence interference),[9],2.39% (inactive)
same,IC50,[10],> 100 µM (inactive)
CC(=C/c1ccccc1)/C=N/NC(=O)c1cc(C)oc1C,inhibition,[1],14.3% (inactive)
same,inhibition,[2],46.8% (inactive)
same,inhibition,[3],23.5% (inactive)
same,inhibition,[4],86.4% (active)
same,inhibition,[5],-2.7% (inactive)
same,activity,[6],58.5%
same,activity,[7],63.6%
CCOC(=O)c1ccc(Nc2cc3ccccc3c(=O)[nH]2)cc1,inhibition,[1],28.7% (inactive)
same,inhibition,[2],63.5% (active)
same,inhibition,[3],31.6% (inactive)
same,inhibition,[4],9.8% (inactive)
same,inhibition,[5],-2.7% (inactive)
same,inhibition,[8],62.4% (active)
same,activation (fluorescence interference),[9],11.7% (inactive)
same,IC50,[10],> 100 µM (inactive)
CC(=O)N(C1=C(Cl)C(=O)c2ccccc2C1=O)c1ccc(C(=O)O)cc1,inhibition,[1],81.7% (active)
same,inhibition,[2],91% (active)
same,inhibition,[3],55.3% (active)
same,inhibition,[4],6.3% (inactive)
same,inhibition,[5],4% (inactive)
same,inhibition,[8],95% (active)
same,activation (fluorescence interference),[9],9.87% (inactive)
same,IC50,[10],> 100 µM (inactive)
CCOC(=O)c1c(-c2cccc(C)c2)csc1NC(=O)c1c(-c2ccccc2)noc1C,inhibition,[11],101% (active)
O=C(CCCN1C(=O)/C(=C/c2ccccc2)SC1=S)Nc1ccc(O)cc1,inhibition,[11],80.2% (active)
c1c2c(cc3sc(N4CCCCC4)nc13)OCCO2,inhibition,[1],97% (active)
same,inhibition,[2],98.6% (active)
same,inhibition,[3],103% (active)
same,inhibition,[4],97.5% (active)
same,inhibition,[5],52.1% (active)
same,inhibition,[12],37.5% (inactive)
C(=N\Nc1ccc2ccccc2n1)/c1ccc2c(c1)OCO2,inhibition,[1],97.7% (active)
same,inhibition,[2],98.3% (active)
same,inhibition,[3],102% (active)
same,inhibition,[4],93.2% (active)
same,inhibition,[5],71.3% (active)
same,activity,[6],51.5%
same,activity,[7],31.6%
COc1ccc(C(=O)NC2CCCc3c2cnn3-c2cccc(C)c2C)c(OC)n1 (configuration not stated),inhibition,[11],102% (active)
O=C(Nc1ccc(Cl)cn1)c1ccc2c(c1)OCCO2,inhibition,[1],-5.1% (inactive)
same,inhibition,[2],71.4% (active)
same,inhibition,[3],92.9% (active)
same,inhibition,[4],82.8% (active)
same,inhibition,[5],76.4% (active)
same,activity,[6],67.6%
same,activity,[7],71.8%
CC(=O)Nc1cccc(C(=O)OCC(=O)c2ccc3c(c2)OCO3)c1,inhibition,[1],84.2% (active)
same,inhibition,[2],83.1% (active)
same,inhibition,[3],51.3% (active)
same,inhibition,[4],85.2% (active)
same,inhibition,[5],80.8% (active)
same,activity,[6],70.3%
same,activity,[7],60.6%
CN(c1ccc2nc3ccccc3c(=O)n2n1)C1CCCCC1,inhibition,[1],94.2% (active)
same,inhibition,[2],94.5% (active)
same,inhibition,[3],101% (active)
same,inhibition,[4],96.3% (active)
same,inhibition,[5],77.2% (active)
same,inhibition,[13],27.7% (active)
same,inhibition,[12],78.8% (active)
same,inhibition,[14],91.2% (active)
same,inhibition,[15],97.8% (active)
same,inhibition,[16],98.5%
same,inhibition,[17],86.2%
same,inhibition,[18],98.4%
same,inhibition,[19],98.9%
O=C(CSC(=S)N1CCOCC1)c1ccccc1,inhibition,[1],79.2% (active)
same,inhibition,[2],77.6% (active)
same,inhibition,[3],94.1% (active)
same,inhibition,[4],88.1% (active)
same,inhibition,[5],77% (active)
same,activity,[6],46.8%
same,activity,[7],55.2%
CC(=O)c1ccc(S(=O)(=O)N2CCN(C(=O)/C=C/c3ccc4ccccc4n3)CC2)cc1,inhibition,[11],85.2% (active)
Cc1oc2c(c1C(=O)N1CCOCC1)C(=O)c1ccccc1C2=O,inhibition,[1],27.7% (inactive)
same,inhibition,[2],61% (active)
same,inhibition,[3],6% (inactive)
same,inhibition,[4],87.5% (active)
same,inhibition,[5],-2.3% (inactive)
same,inhibition,[8],52.9% (active)
same,activation (fluorescence interference),[9],8.76% (inactive)
same,IC50,[10],> 100 µM (inactive)
COc1cc(/C=C(\C#N)c2nc3ccccc3[nH]2)ccc1O,inhibition,[1],95.1% (active)
same,inhibition,[2],95.1% (active)
same,inhibition,[3],101% (active)
same,inhibition,[4],93.4% (active)
same,inhibition,[5],66.5% (active)
same,inhibition,[20],78.1% (active)
same,inhibition,[21],-18.3% (inactive)
same,inhibition,[22],62.2% (active)
COc1cccc(NC(=O)[C@H](Cc2c[nH]c3ccccc23)NC(=O)[C@@H]2Cc3ccccc3CN2)c1,inhibition,[11],98.2% (active)
COc1ccc(-c2cc3ccc(OCc4nn[nH]n4)cc3oc2=O)cc1,inhibition,[1],64% (active)
same,inhibition,[2],63.1% (active)
same,inhibition,[3],87.3% (active)
same,inhibition,[4],66.2% (active)
same,inhibition,[5],70.6% (active)
same,activity,[6],58.8%
same,activity,[7],56.2%
O=C(Nc1nnc(S(=O)(=O)N2CCCCCC2)s1)c1cccc(Br)c1,inhibition,[1],42.1% (inactive)
same,inhibition,[2],31.9% (inactive)
same,inhibition,[3],21.7% (inactive)
same,inhibition,[4],28.6% (inactive)
same,inhibition,[5],29.4% (inactive)
same,inhibition,[23],77.4% (active)
same,inhibition,[24],83%
same,inhibition,[25],68.3%
Cc1ccsc1C(=O)OCC(=O)c1cc(C)n(CC2CCCO2)c1C (configuration not stated),inhibition,[1],35.3% (inactive)
same,inhibition,[2],97.2% (active)
same,inhibition,[3],102% (active)
same,inhibition,[4],96.7% (active)
same,inhibition,[5],58.8% (active)
same,inhibition,[13],28.9% (active)
same,inhibition,[12],80.8% (active)
same,inhibition,[14],65.9% (active)
same,inhibition,[15],80.2% (active)
same,inhibition,[16],96.8%
same,inhibition,[17],92.7%
same,activity,[6],74.5%
same,activity,[7],68.1%
O=C(/C=C/Sc1ncn[nH]1)c1ccc(Cl)cc1,inhibition,[11],103% (active)
COc1ccc(-c2cn3ccsc3n2)cc1,inhibition,[1],55.5% (active)
same,inhibition,[2],51.2% (active)
same,inhibition,[3],81.3% (active)
same,inhibition,[4],74.4% (active)
same,inhibition,[5],56.3% (active)
same,activity,[6],64.2%
same,activity,[7],54.6%

# From PubChem BioAssay
